Bioassay records (PubChem)
Most compounds without a hit are left out; they make up all but 2% or so of the library.
FUS suppressor – qHTS for Suppressors of FUS Proteinopathy: Primary screen using FUS-linked yeast assay. Potency, µM (series often up to 76.6 µM), actives largely listed as activators. 390,000 compounds, 0.24% hits. AID 1347120, 2019. S. cerevisiae FUS-expressing, growth rescue, OD600, 24 h;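 further: plate controls were DMSO vehicle for no effect and reference control for full effect; nearly all actives have a fitted effect of over 55% in size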
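Absorbance at 600 nm, taken 24hr after compound addition, measured rescue of FUS-yeast growth at 30C. Induction used 2% galactose with seeding at OD 0.005. Controls: CP55940 from 92uM final, DMSO only.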
Glioma ERSR ind – qHTS for Inducers of the Endoplasmic Reticulum Stress Response (ERSR) in Human Glioma: qHTS. U87-MG GRP78 promoter luciferase reporter, 16 h. Potency, µM, for inactives: at the top dose activation, most hits filed as activators. 420,000 compounds, 0.02% hits; further: series mostly up to about 76 µM; % of control where 0% means no effect; nearly all actives have a fitted effect of over 35% in size
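Stably transfected U87-MG human glioma cells carrying a GRP78-based luminescent sensor were seeded at 1000 cells/well, pin-dosed with compounds and incubated 16 h. Luciferase reagent was then added, and end-point luminescence was read after 10 min at room temperature.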
aSyn yeast inh – qHTS of alpha-syn Inhibitors. Yeast expressing alpha-synuclein, growth rescue, BacTiter-Glo, 24 h. Potency, µM (series often up to 46.1 µM), without a hit: top-dose growth rescue (activation), hits mostly activators. 370,000 compounds, 0.14% hits; further: % of control where 0% means no effect; nearly all actives have a fitted effect of over 65% in size
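Screening used galactose-induced yeast with toxic alpha-synuclein levels, exposed to compound for 24 hr at 30 deg C. Cell growth, read with BacTiter-Glo luminescence, gave the measured signal.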
Abeta rescue – qHTS for compounds that reverse cellular toxicity of Amyloid beta (A-beta) peptide in yeast: Primary Screen; yeast expressing A-beta42, growth rescue, OD600, 48 h; response scale: 0% DMSO, 100% iron-clioquinol control; Potency, µM (series often up to 46.1 µM), actives largely listed as activators; 410,000 compounds, 0.063% hits; further: nearly all actives have a fitted effect of over 55% in size
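Growth rescue measured by 600 nm absorbance after 48 h yeast culture at 30 C with compound. Values normalized between DMSO and an equimolar ferric chloride plus clioquinol control.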
MBNL1-CUG inh – qHTS Assay for Inhibitors of MBNL1-poly(CUG) RNA binding | 280,000 compounds, 0.036% hits | TR-FRET MBNL1-His/biotin-(CUG)12 binding, 665/545 ratio | Muscleblind-like protein 1 (Homo sapiens), Q9NR56 | AID 2675, 2010 | Potency, µM (highest dose often 57.5 µM), for inactives: top-dose activity change, negative = inhibition, most hits filed as inhibitors; active means well fitted inhibition curve with a large enough effect in the signal ratio, with a control signal flat, not every such curve was filed as active; inconclusive means small, poorly fitted or top-dose-only effect, or effect the other way, or a change in a side signal; inactive means no such curve, though single readings can be large or run the other way; the % refers to the signal ratio; further: on the % scale 0 is the no-effect control and ±100 the full control effect
Target sequence (Q9NR56 whole entry, looked up): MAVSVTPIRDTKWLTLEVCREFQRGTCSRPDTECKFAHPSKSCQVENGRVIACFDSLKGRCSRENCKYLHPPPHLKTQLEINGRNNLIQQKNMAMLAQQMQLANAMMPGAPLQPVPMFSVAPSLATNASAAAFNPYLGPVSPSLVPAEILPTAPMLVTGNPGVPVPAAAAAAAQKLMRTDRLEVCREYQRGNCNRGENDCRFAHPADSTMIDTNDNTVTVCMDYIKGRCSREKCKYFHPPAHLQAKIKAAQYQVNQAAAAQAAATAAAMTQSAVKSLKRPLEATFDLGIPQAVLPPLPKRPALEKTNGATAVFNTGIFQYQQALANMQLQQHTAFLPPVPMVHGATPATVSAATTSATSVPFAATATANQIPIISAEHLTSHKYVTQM
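Ratiometric TR-FRET (665 over 545 nm, excitation 340 nm) tracks disruption of MBNL1-His/biotin-(CUG)12 complex after 60 min at room temperature, with compounds at 92 nM to 58 uM final.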
TDP-43 yeast inh – qHTS of TDP-43 Inhibitors. 410,000 compounds, 1.8% hits. Potency, µM (top dose mostly 46.1 µM), for the others: at the highest dose growth rescue (activation), most hits filed as activators. TDP-43 expressing yeast growth rescue, BacTiter-Glo, 24 h; further: % of control where 0% means no effect; nearly all actives have a fitted effect of over 50% in size
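Yeast cells expressing TDP-43 under galactose induction are exposed to compounds for 24 hr at 30 deg C. BacTiter-Glo luminescence measures growth, so protective compounds score as activators.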
* = called active by the depositor; i = inactive; ? = inconclusive; / = no result given; [ ] = dose if it differs, or a comment. Unless noted, the call rests on the fitted dose curve; in most records, active means well fitted curve in the direction sought with a large enough effect; inconclusive means small, poorly fitted or top-dose-only effect, or another doubt; inactive means no such curve, though single readings can be large; an effect the other way counts as inactive or inconclusive. Potency means the concentration at half of the fitted maximal effect.

SMILES | FUS suppressor | Glioma ERSR ind | aSyn yeast inh | Abeta rescue | MBNL1-CUG inh | TDP-43 yeast inh
O=C1CC(c2ccccc2)Oc2ccccc21 (configuration not stated) | i | 7.5% | -1.3% | i | / | 14.1µM*
CCCCNC(=O)NS(=O)(=O)c1ccc(NC(=O)CSc2nnc(-c3cccs3)n2-c2ccc(OC)cc2)cc1 | i | / | / | / | / | /
COc1ccc(-c2cc(C(=O)O)sc2C)cc1 | i | 1.3% | 1.6% | i | -7.5% | 22.4µM*
COc1ccc(Nc2nnc(SCC3CCCO3)s2)cc1 (configuration not stated) | i | 2.9% | -9.6% | i | -2.8% | 28.2µM*
CC(C)Cc1cc(C(=O)NCC2Cc3cc(F)cc(-c4ccccn4)c3O2)no1 (configuration not stated) | / | -4.4% | / | / | / | /
Cc1ccc(S(=O)(=O)c2c(N)n(Cc3ccco3)c3nc4ccccc4nc23)cc1 | 22.4µM* | -2.4% | 2.0% | i | 12.2% | 10.5%
COCCCNC(=O)C1CCCN(C(=O)c2cnn(-c3ccc(F)cc3)c2-n2cccc2)C1 (configuration not stated) | i | -5.5% | ? | i | / | 0.0%
O=C(COc1ccc2c(c1)CCC2)NCc1ccccc1 | / | 2.6% | 8.6% | i | 2.5% | 11.2µM*
O=C(O)c1ccc(/C=N/Nc2ccc(C(F)(F)F)cn2)cc1 | i | -4.1% | 5.6% | i | 6.5% | 8.91µM*
Cc1cnc(-n2ncc(C(=O)N[C@H]3CCCCNC3=O)c2C2CC2)nc1-c1cccs1 | / | -6.3% | / | / | / | /
Cc1cc(Nc2cccc(Cl)c2)nc2ccc(NC(=O)c3ccc(F)cc3Cl)cc12 | ? | -2.7% | / | i | / | 20µM*
COc1ccc(S(=O)(=O)Nc2cccc3c2O[C@H](CN(C)Cc2ccc(Oc4ccccc4)cc2)[C@@H](C)CN([C@H](C)CO)C3=O)cc1 | ? | -3.2% | -0.5% | i | / | 3.2%
COc1cc2nc(N(C)C)c(CNCc3nonc3C)cc2c(OC)c1OC | / | -5.7% | / | / | / | /
CCCCCCn1c(-c2cccs2)n[nH]c1=S | i | -2.5% | 1.7% | 6.31µM* | 2.2% | -11.5%[0.397 µM]
CC[C@@H]1OC(=O)C[C@H](O)[C@@H](C)[C@@H](O[C@H]2O[C@@H](C)[C@H](O[C@@H]3C[C@](C)(O)[C@H](O)[C@@H](C)O3)[C@@H](N(C)C)[C@@H]2O)[C@@H](C=O)C[C@@H](C)C(=O)/C=C/C(C)=C[C@@H]1CO[C@H]1O[C@@H](C)[C@H](O)[C@H](OC)[C@@H]1OC | / | -4.4% | / | / | / | /
CCC(C)(C)c1ccc(Oc2cccc(C(=O)O)c2)cc1 | i | 0.8% | 0.891µM* | i | -0.5% | -28.5%
CCC(Oc1ccccc1)C(=O)Nc1cc(-c2cccc(C)c2)nn1-c1ccccc1 (configuration not stated) | i | 0.3% | / | i | / | -9.0%
CCc1nc2sc3ccccc3c(=O)c2c(=O)n1Cc1ccco1 | 31.6µM* | 0.2% | 25.5% | i | -8.0% | -5.0%
COc1ccc2nc3c(cc2c1)c(NC(=O)c1cccs1)nn3CC(C)C | ? | 3.3% | 2.4% | i | 25.3% | 25.1µM*
N=c1nc(N)nc2n1NC(c1ccc(F)cc1)=CS2 | i | 3.6% | 12.6µM* | i | -15.7% | 11.2µM*
CCc1ccccc1C1=CC(=O)C[C@H](c2ccc(OC)cc2)C1 | i | -0.1% | 4.7% | ? | / | ?
Fc1ccccc1COc1ccc(/C=N/n2cnnc2)cc1 | i | 5.0% | 0.0% | i | 5.3% | 11.2µM*
O=C1C=C(c2cccc(Cl)c2)C[C@@H](c2ccc3c(c2)OCO3)C1 | i | -3.4% | 13.0% | i | / | ?
Cc1ccc2occ(CC(=O)Nc3c(C)cccc3C)c2c1 | i | -3.1% | / | i | / | 12.6µM*
